From the supplement of paper PMC12024424 come the findings set out here.

Test [1] deals with Staphylococcus aureus Sa2 (MRSA, cystic fibrosis isolate). Briefly: growth reduction vs untreated control (OD550); higher = stronger antibacterial activity. Particulars: 0.1 mM; 24 h. Here is the method: (§1)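 Single-dose screen of the MedChem Express Drug Repurposing Library (0.1 mM, 1% DMSO) against planktonic MRSA S. aureus Sa2 (CF isolate) in TSB in 96-well plates, 37 °C aerobic, 24 h. Assays were run in triplicate and repeated twice.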

Test [2] has the same test system. The experiment in a line: growth reduction vs untreated control (viable cell count); higher = stronger antibacterial activity; extreme values may be limits of the assay. The conditions noted are these: 0.1 mM; 24 h. Here is the method: as §1

Where a name gives a salt, the structure may show the parent alone.

`CCCc1nc2c(C)cc(-c3nc4ccccc4n3C)cc2n1Cc1ccc(-c2ccccc2C(=O)O)cc1` [Telmisartan]: the growth reduction in test [1] was determined as 91.8%; in test [2], 100%.

For the compound `C[C@H]1O[C@@H](n2cc(F)c(=O)[nH]c2=O)[C@H](O)[C@@H]1O` [Doxifluridine], the growth reduction in test [1] was 97.9%; in test [2] it was 100%.

In the case of `CC(C)(O)c1ccccc1CC[C@@H](SCC1(CC(=O)O)CC1)c1cccc(/C=C/c2ccc3ccc(Cl)cc3n2)c1` [Montelukast (sodium)], the growth reduction in test [1] and in test [2] was 100% throughout.

`CC(C)(C)Cn1c(N)nc2ccc(-c3[nH]c(C(C)(C)C)nc3-c3ccc(F)cc3)nc21` [Ralimetinib dimesylate]: the growth reduction stood at 100% in test [1] and 97% in test [2].

Consider `CCCSc1nc(N[C@@H]2C[C@H]2c2ccc(F)c(F)c2)c2nnn([C@@H]3C[C@H](OCCO)[C@@H](O)[C@H]3O)c2n1` [Ticagrelor], for which the figures for the growth reduction in test [1] and in test [2] were 100% and 98%, respectively.

Consider `COc1c(-c2ccc3cc(NS(C)(=O)=O)ccc3c2)cc(-n2ccc(=O)[nH]c2=O)cc1C(C)(C)C` [Dasabuvir], for which the growth reduction in test [1] stood at 91.1%; in test [2] it was 93%.

For `CC(C)(C)C(=O)Oc1ccc(S(=O)(=O)Nc2ccccc2C(=O)NCC(=O)O)cc1` [Sivelestat (sodium)], the growth reduction stood at 92.9% in test [1] and 93% in test [2].

On to `Cc1nc2c([nH]1)-c1ccccc1N(C(=O)c1ccc(NC(=O)c3ccccc3-c3ccccc3)cc1)CC2` [Conivaptan (hydrochloride)], for which the growth reduction in test [1] worked out at 90.4%; in test [2], 100%.

Take `COc1cccc2c1c(O)c(C(=O)N(C)c1ccc(C(F)(F)F)cc1)c(=O)n2C` [Tasquinimod]: the results for the growth reduction in test [1] and in test [2] were 92.4% and 98%, respectively.

In the case of `CCOc1nc2cccc(C(=O)OC(C)OC(=O)OC3CCCCC3)c2n1Cc1ccc(-c2ccccc2-c2nn[nH]n2)cc1` (stereo not given) [Candesartan Cilexetil], the growth reduction in test [1] and in test [2] was 100% in each case.
